Shown are actives, neighbours in structure and some others; about 8.1% of the full set was active somewhere.
ClpP mod – qHTS Assay for Activators of ClpP. purified B. subtilis ClpP, FRET peptide cleavage, 20 min. Potency, µM (titrated, usually from 57.5 µM), for inactives: at the highest dose activity change, negative = active. 340,000 tested, 1.9% active. AID 651965, 2013; active = well fitted falling curve with a large enough effect; inconclusive = small, poorly fitted or top-dose-only effect; inactive = no such curve, though single readings can be large or run the other way; also: the source files actives as falling curves though it sought activators and does not explain the sign; nearly all actives have a fitted effect of over 65% in size
Target sequence (P80244 whole entry, looked up): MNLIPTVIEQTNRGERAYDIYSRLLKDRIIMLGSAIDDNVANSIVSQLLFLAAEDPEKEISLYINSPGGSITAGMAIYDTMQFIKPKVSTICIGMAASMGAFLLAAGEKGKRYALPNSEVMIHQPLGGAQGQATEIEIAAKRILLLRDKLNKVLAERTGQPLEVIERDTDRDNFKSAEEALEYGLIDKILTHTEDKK
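Purified B. subtilis ClpP, 10 microg/mL final in Tris/HCl pH8 with KCl, BSA, glycerol and Tween-20, cleaved an Abz/nitrotyrosine-quenched decapeptide. Fluorescence (ex 320, em 430) was read at 0 and 20 min at room temperature. Delta was normalized to 5.8 microM ADEP and DMSO/no-enzyme controls.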
Sfp PPTase inh – blocks B. subtilis Sfp PPTase activity. Potency, µM, for the others: largest response in the series, negative = inhibition, usual class: inhibitors. 310,000 tested, 3.5% active. Biochemical Sfp PPTase activity, qHTS;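 also: the enzyme is Sfp with the accession as filed and its product quenches rhodamine fluorescence; 0% = enzyme reaction without inhibitor and -100% = no enzyme wells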
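With Hepes-Na pH 7.6 buffer containing 10 mM MgCl2, Sfp (15 nM) modified BHQ-2-YbbR (12.5 uM) using rhodamine-CoA (5 uM). Two reads 30 minutes apart at 525/598 nm yielded each well's rate.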
PINK1 expr mod – modulators of PINK1 expression; PINK1 immunofluorescence, high-content cytometry, 24 h; Potency, µM (doses to about 76.6 µM), for the others: at the highest dose activation (PINK1 increase), hits mostly activators; 410,000 tested, 0.2% active; active = well fitted activation curve with a large enough effect; inconclusive = small, poorly fitted or top-dose-only effect; cell line not stated here; also: % of control where 0% means no effect; nearly all actives have a fitted effect of over 65% in size
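Measures PINK1 amount and localization on or inside mitochondria by immunofluorescence. Stable cells get compounds at 5 concentrations for 24 hours before fixation and staining; CCCP controls included.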
Gal4-VP16 FLuc – Gal4-VP16 reporter inhibition counter-screen; Drosophila S2 Gal4-VP16 UAS-luciferase, luminescence, 20 h; Potency, µM (series often up to 53.6 µM), for the others: at the top dose activity, negative = inhibition, most hits filed as inhibitors; 310,000 tested, 3.5% active;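 also: Gal4-VP16 expression switched on by copper sulfate through the metallothionein promoter; % is scaled to controls: 0 for no effect and ±100 for the full control effect; nearly all actives have a fitted effect of over 50% in size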
RORgamma inh – blocks mouse ROR gamma transcriptional activity | Drosophila S2 Gal4-RORgamma UAS-luciferase reporter, 20 h | Potency, µM (top dose mostly 53.6 µM), without a hit: at the highest dose activity change, negative = inhibition, actives largely listed as inhibitors | 310,000 tested, 5.4% active; also: % is scaled to controls: 0 for no effect and ±100 for the full control effect; nearly all actives have a fitted effect of over 60% in size
Target sequence (P51450 whole entry, looked up, the tested form may be a part): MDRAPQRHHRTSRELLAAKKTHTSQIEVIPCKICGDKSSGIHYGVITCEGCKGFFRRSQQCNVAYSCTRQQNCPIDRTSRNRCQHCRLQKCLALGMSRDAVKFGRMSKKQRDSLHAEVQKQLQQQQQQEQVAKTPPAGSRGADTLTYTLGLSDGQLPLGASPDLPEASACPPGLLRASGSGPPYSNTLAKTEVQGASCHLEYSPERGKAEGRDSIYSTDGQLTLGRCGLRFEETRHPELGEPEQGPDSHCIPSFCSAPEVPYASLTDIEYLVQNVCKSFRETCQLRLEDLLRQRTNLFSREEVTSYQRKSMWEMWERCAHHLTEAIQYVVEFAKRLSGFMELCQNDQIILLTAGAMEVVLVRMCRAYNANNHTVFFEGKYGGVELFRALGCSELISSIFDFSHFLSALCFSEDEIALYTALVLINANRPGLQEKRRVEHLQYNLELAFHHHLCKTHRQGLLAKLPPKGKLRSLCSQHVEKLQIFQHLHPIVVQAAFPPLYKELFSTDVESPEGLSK
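Luciferase reporter read in Schneider cells carrying Gal4-RORγ (mouse) and UAS-Photinus luciferase; cells given compound 1 h before 700 uM copper sulfate induction, then incubated 20 h at ambient temperature.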
Epigenetic derep – derepresses silenced GFP reporter in murine cells | murine LDR cells, GFP reporter derepression, 30 h | Potency, µM (titrated, usually from 53.9 µM), for the others: at the top dose GFP activation, hits mostly activators | 280,000 tested, 0.2% active | AID 1865; also: % of control where 0% means no effect; nearly all actives have a fitted effect of over 60% in size
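In this reporter-derepression format, murine cells bearing a silenced integrated CMV-GFP locus incubate with test compound (30 h, 37 C), then are washed and imaged; fluorescent objects of 20–120 um count as induced cells.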
Numbers without * were called inactive; ? = inconclusive; · = no result given; [ ] = another dose, or the depositor's remark. Unless noted, calls follow the shape of the dose curve; as a rule, active = well fitted curve in the direction sought with a large enough effect; inconclusive = small, poorly fitted or top-dose-only effect, or another doubt; inactive = no such curve, though single readings can be large; an effect the other way counts as inactive or inconclusive. Potency is read from the fitted curve at half-maximal effect.

SMILES | ClpP mod | Sfp PPTase inh | PINK1 expr mod | Gal4-VP16 FLuc | RORgamma inh | Epigenetic derep
O=C(NCCc1c[nH]c2ccccc12)Nc1ccccc1 | -2.8% | 12.2% | -2.0% | 0.9% | 34.0% | -0.9%
CSCC[C@H](NC(=O)[C@H](Cc1c[nH]c2ccccc12)NC(=O)CNC(=O)[C@H](Cc1ccc(O)cc1)NC(=O)[C@H](C)NC(=O)[C@H](CCC(=O)O)NC(=O)[C@H](CCC(=O)O)NC(=O)[C@H](CCC(=O)O)NC(=O)[C@H](CCC(=O)O)NC(=O)[C@H](CCC(=O)O)NC(=O)[C@H](CC(C)C)NC(=O)[C@H](Cc1c[nH]c2ccccc12)NC(=O)[C@@H]1CCCN1C(=O)CNC(=O)[C@@H]1CCC(=O)N1)C(=O)N[C@@H](CC(=O)O)C(=O)N[C@@H](Cc1ccccc1)C(=O)NCC(=O)O | · | 7.2% | · | 6.2% | 0.5% | ·
COc1ccc(C=NNc2ccc(S(=O)(=O)Nc3ccccc3C(=O)O)cc2[N+](=O)[O-])c(OC)c1 | -1.2% | · | 0.8% | · | · | ·
Cc1ccc(S(=O)(=O)NCC2CCC(C(=O)NCc3ccc(F)cc3)CC2)cc1 (centres undefined) | 1.7% | · | 2.7% | · | · | -1.3%
Cc1c(C(=O)N2CCC(C)CC2)c(S(=O)(=O)NCc2ccccc2)c(C)n1C | -0.3% | · | -0.5% | · | · | -4.3%
O=C(NCc1ccccc1F)C1CCN(c2nn3cc(-c4ccc(F)cc4)nc3s2)CC1 | 1.4% | · | 3.4% | · | · | -1.2%
O=c1c2oc3ccccc3c2n(Cc2cccc(F)c2)c(=O)n1Cc1ccc2c(c1)OCO2 | -12.5% | · | 1.7% | · | · | 2.7%
CCN(CCCCO)c1nc(C)nc2c1c(C)c(C)n2-c1c(C)cc(C)cc1C | · | -15.2% | · | ? | 11.2µM* | ·
CC(C)OCCCNC(=O)c1ccc2c(c1)N(Cc1c(F)cccc1Cl)C(=O)c1ccccc1S2 | -0.5% | · | -0.9% | · | · | 7.0%
CCCCCC(CC)COC(=O)CC(C(=O)OCC(CC)CCCC)S(=O)(=O)O (centres undefined) | · | -13.1% | · | -5.4% | -26.8% | ·
C=C(C)CNC(=S)N/N=C(\C)c1ccc(Cl)s1 | -2.2% | 28.8% | 8.5% | 2.82µM* | 0.891µM* | -1.9%
CCc1cccc(CC)c1NC(=S)NCCc1c(C)[nH]c2ccccc12 | -4.5% | 13.9% | 3.1% | 7.08µM* | ? | 0.0%
COc1ccc(N2CCN(C(=S)NC(=O)c3cccs3)CC2)c([N+](=O)[O-])c1 | · | 8.2% | 1.3% | 1.41µM* | 0.316µM* | -0.4%
O=S(=O)(NCCCCNS(=O)(=O)c1cccc2cccnc12)c1cccc2cccnc12 | -0.2% | · | 0.4% | · | · | ·
Cc1ccc(C)c(-c2ccc(C(=O)O)o2)c1 | · | 112µM* | · | -2.3%[96.6 µM] | 12.6µM* | ?
Cc1cnc(SCc2ccccn2)nc1C1CCCN(C(=O)c2scc3c2CCCC3)C1 (centres undefined) | · | · | 0.8% | · | · | ·
C/C(=N\NC(N)=O)c1c(F)cccc1F | 31.6µM* | 12.4% | -2.1% | 5.7% | -1.3% | 1.3%
O=C(Sc1cccc2cccnc12)c1ccccc1Br | · | ? | · | 2µM* | 0.794µM* | ·
Nc1ccc(C(=O)N/N=C/c2cn(Cc3ccccc3F)c3ccccc23)cc1 | -17.5% | -11.4% | 1.6% | ? | 14.1µM* | ·
CCOC(=O)C1CCCN(S(=O)(=O)c2cc(C(=O)OC)n(C)c2)C1 (centres undefined) | 0.6% | 2.3% | -0.5% | 15.8µM* | 42.4% | ·
Cc1ccc(OCc2nnc(SCC(=O)Nc3cc(C)on3)n2C)cc1 | 2.2% | 14.1% | 3.3%[38.3 µM] | -0.7% | -3.4% | -1.0%
C=CCC1(CC=C)CCCN1C(=O)c1cc(COc2ccc(F)c(F)c2)on1 | 0.1% | -3.2% | 6.3% | ? | 8.7% | ·
CC(=O)/C=C/c1ccc(C)o1 | -2.7% | 39.8µM* | 0.6% | 3.5% | -9.6% | 2.1%
Cc1ccc2nc(-c3ccc(NC(=O)COC(=O)c4ccc(=O)[nH]c4)cc3)sc2c1 | 11.9% | -7.7% | 10.8% | 5.01µM* | 0.282µM* | 0.0%
COc1ccc(OC)c(CNC(=O)Cc2ccc(NC(=O)N3CCCCc4ccccc43)cc2)c1 | -0.3% | · | 0.0% | · | · | 0.8%
SMILES | ClpP mod | Sfp PPTase inh | PINK1 expr mod | Gal4-VP16 FLuc | RORgamma inh | Epigenetic derep
COc1ccc2nc(N3CCCCC3)c(C#N)cc2c1 | -28.0% | 79.4µM* | 1.0% | 3.6% | -27.9% | -0.7%
Cc1[nH]c2ccccc2c1C(=O)COC(=O)c1ccccc1O | 3.55µM* | · | 4.9% | · | · | ·
Clc1ccc2c(SCC3CO3)c3ccccc3nc2c1 (centres undefined) | 31.6µM* | · | 9.3% | · | · | ·
COc1ccc(C)cc1N=Nc1ccc(O)c2ncccc12 | 1.6% | 5.0% | 7.3% | 0.631µM* | 0.794µM* | 1.1%
Cc1nc(NCc2ccccc2)c2nc(-c3ccccc3)n(CC(C)(C)CN(C)C)c2n1 | · | 1.9% | · | -13.0% | 14.1µM* | 0.4%
COc1ccccc1/C=C/C=N/n1c(-c2ccc(Cl)cc2)n[nH]c1=S | 3.1% | 35.5µM* | -0.5% | -9.6% | -27.7% | 0.9%
CCCCn1c(=O)[nH]c(=O)c2c1nc(-c1ccc(-c3ccccc3Br)o1)n2CC | ? | 14.1µM* | 6.4% | -3.6% | 5.7% | -1.0%
COc1cc(NC(=S)N2CCN(C(=O)c3ccco3)CC2)c(OC)cc1Cl | 1.4% | 56.2µM* | -1.1% | 0.9% | -0.6% | -1.0%
CC1(C)Cc2c(sc(NC(=O)/C=C/C(=O)O)c2C#N)CO1 | -0.3% | -10.8% | -0.5% | 6.1% | 22.6% | -0.5%
O=C(O)CN1C(=O)/C(=C\c2ccccc2OCc2ccc(Cl)cc2Cl)SC1=S | · | ? | 4.6% | -7.0% | ? | ·
Cc1ccc(C(=O)Nn2c(O)c(C=C3N=c4ccccc4=N3)sc2=S)cc1 | 0.4% | 50.1µM* | 0.2%[38.3 µM] | -5.3% | 13.2% | 0.0%
CCOc1cc(NC(=S)NCC2CCCO2)c(OCC)cc1NC(=O)c1cccc(F)c1 (centres undefined) | · | 12.9% | 0.7% | 4.47µM* | 3.55µM* | 0.0%
CCCCN(CC)CCCNC(=O)C1CCN(c2nc3ccc(CC)cc3s2)CC1 | -4.7% | · | -0.9% | · | · | -2.3%
Cc1ccc(C(=O)Nc2ccc3oc(-c4ccncc4)nc3c2)c(Cl)c1 | 4.0% | · | 10.5% | · | · | 5.5%
CCOc1ccc(-c2nc(CSCC(=O)NC3CCCc4ccccc43)c(C)o2)cc1 (centres undefined) | ? | 22.4µM* | 2.2%[38.3 µM] | 5.5% | -15.6% | 2.8%
COc1cccc(Cn2c(=O)c(-c3cc(F)cc(F)c3)nc3cnc(N4CCNCC4)nc32)c1 | · | ? | 1.5% | ? | 2.82µM* | ·
CC(C)(C)c1ccc(OCC(=O)NCC2(N3CCOCC3)CCCCC2)cc1 | 0.8% | · | 1.4% | · | · | -2.4%
CCC1CCCCN1C(=O)Cn1c(=O)cc(C(F)(F)F)c2c(C)nn(C)c21 (centres undefined) | 4.3% | · | 1.3% | · | · | 0.0%
COc1cc(OC)cc(C(=O)NCC(=O)N2CCN(c3ccc(O)cc3)CC2)c1 | · | 56.2µM* | 1.8% | 0.0% | 2.3% | ·
CC(C)(C)CC(C)(C)N=C1Nc2ccc(Cl)cc2N[C@]12C[C@H]1CCCC(=O)N3CC[C@@H](C2)[C@@H]13 | -2.3% | · | · | · | · | ·
COC(=O)c1c(-c2cccs2)csc1NC(=O)CN1CCOCC1 | -5.2% | -2.8% | 4.0% | -8.7% | -10.2% | -4.8%
C=CCSc1nc2sc(C)c(C)c2c(=O)n1CC=C | 5.5% | 50.1µM* | 1.1% | -4.1% | 17.4% | -1.2%
O=C(N/N=C/c1ccc(N2CCOCC2)s1)c1ccc(O)cc1 | -4.0% | · | 4.0% | · | · | ·
CC(C)CCNC(=O)c1ccc(C2SCC(=O)N2Cc2ccco2)cc1 (centres undefined) | -1.9% | 8.91µM* | 3.7% | 1.8% | ? | -1.2%

Screening results from PubChem BioAssay.
